An excerpt weighted towards active compounds, which were near 21% of everything screened.
Pf growth 48h: P. falciparum growth inhibition at 48 hours (one generation); P. falciparum luciferase growth in erythrocytes, 48 h; Potency, µM (highest dose often 28.7 µM), without a hit: top-dose activity change, negative = inhibition, hits mostly inhibitors; AID 504832; 310,000 tested, 5.9% active; also: potency is read from the fitted curve at half-maximal effect; % is scaled to controls: 0 for no effect and ±100 for the full control effect
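First compound was added to culture medium, then infected red cells at 0.1% parasitemia and 2% hematocrit (final). After incubation at 37 C under 5% CO2, luciferase detection reagent was dispensed and light output recorded.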
Shiga inhibitor: inhibitors of Shiga toxin in Vero cells. 290,000 tested, 9.2% active. inhibition, % at 38.7 µM. Vero cells, Shiga toxin protein synthesis inhibition reporter; in the data active = inhibition mostly above about 28%, no sharp cut-off; inactive = mostly below about 43%; also: 0% is about no effect
Pf growth 96h: inhibits malaria parasite growth, 96 h; Potency, µM (highest dose often 28.7 µM), without a hit: top-dose activity change, negative = inhibition, usual class: inhibitors; AID 504834; P. falciparum luciferase reporter growth, 96 h; 320,000 tested, 6.9% active; also: potency is read from the fitted curve at half-maximal effect; % is scaled to controls: 0 for no effect and ±100 for the full control effect
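Parasite growth measured via integrated firefly luciferase reporter in P. falciparum. Infected erythrocytes at 2% hematocrit, 0.05% parasitemia final were treated 96 hours at 37 C under 5% CO2, and luminescence was read.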
Sm TGR block: blocks Schistosoma mansoni thioredoxin glutathione reductase; Q962Y6; purified TGR, DTNB reduction, TNB absorbance 405 nm; Potency, µM (series often up to 114 µM), inactives show at the top dose activity change, negative = inhibition, actives largely listed as inhibitors; 360,000 tested, 3% active; also: potency is read from the fitted curve at half-maximal effect; % is scaled to controls: 0 for no effect and ±100 for the full control effect; nearly all actives have a fitted effect of over 60% in size
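First, TGR (20 nM dispensed) and NADPH were mixed with compound. Second, a 15 min room-temperature incubation followed. Third, further NADPH and then DTNB were added to start the reaction. Finally, TNB absorbance was monitored kinetically.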
NS1 inh: influenza NS1 inhibition | Potency, µM (top dose mostly 46.1 µM), for inactives: at the top dose activity, positive = more growth | 270,000 tested, 0.4% active | AID 2326; calls by dose curve; also: potency is read from the fitted curve at half-maximal effect; actives are rising curves; nearly all actives have a fitted effect of over 50% in size
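OD600 was taken as the measure of yeast growth restored by compound in an NS1-expressing S. cerevisiae strain. Cells had been washed out of glucose medium and diluted 1:100 into galactose -URA medium, pH 6.0.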
CHX counter: counter-screen for Shiga toxin inhibitors: cycloheximide protein synthesis inhibition | 300,000 tested, 12% active | AID 2314 | cell reporter, cycloheximide protein synthesis inhibition counterscreen | max response, %; in the data active = max response mostly above about 13%, no sharp cut-off; inactive = mostly below about 14%; also: read at 38.3 µM for the half of the compounds with a filed dose; 0% is about no effect
* hit, by the source's call; ? = inconclusive; / = no result shown. Unless noted, calls follow the shape of the dose curve; as a rule, active = well fitted curve in the direction sought with a large enough effect; inconclusive = small, poorly fitted or top-dose-only effect, or another doubt; inactive = no such curve, though single readings can be large; an effect the other way counts as inactive or inconclusive.

SMILES | Pf growth 48h | Shiga inhibitor | Pf growth 96h | Sm TGR block | NS1 inh | CHX counter
Cc1ccc(C(=O)OCC(=O)NC2CCCCC2)o1 | -0.9% | 31.0 | 42.8% | 1.8% | -4.9% | 15.0*
COc1ccc(C(=O)OCc2cc(=O)n3nc(-c4cccs4)sc3n2)cc1 | / | / | / | -0.2% | / | /
CC1CC(c2ccccc2)n2nc(NC(=O)c3ccco3)nc2N1 (stereo unspecified) | 11.8% | -8.3 | 8.28µM* | 0.0% | ? | -7.9
O=C(Nc1cc(Sc2nc3ccccc3s2)cc([N+](=O)[O-])c1)c1ccccc1 | ? | -2.1 | ? | 2.0% | 13.6% | 6.8
COc1ccc(CNC(=O)c2ccncc2)cc1 | 1.1% | -1.1 | 3.29µM* | 5.4% | -1.1% | 1.1
CCCN=C(C)C1=C(O)c2ccccc2C1=O | 95.5% | 83.9* | 154.1% | -8.5% | -6.7% | 107.4*
CCOc1cccc(CN2CCCC(CCC(=O)NCc3ccccc3F)C2)c1O (stereo unspecified) | ? | -1.8 | 1.47µM* | -1.9% | -0.6% | 10.4
CCCOc1ccc(-c2c(C(=O)N/N=C/C3CCCCC3)nnn2-c2nonc2N)cc1 | 12.9% | -5.7 | ? | -6.2% | ? | -1.9
Cc1oc2ncnc(N3CCOCC3)c2c1C(=O)N1CCN(c2cccc(C(F)(F)F)c2)CC1 | / | / | / | 2.2% | / | /
COc1ccc(-c2nn(Cc3ccccc3)cc2C(=O)N2CCN(c3ncccn3)CC2)cc1OC | ? | / | ? | -13.1% | / | /
C=CC[n+]1c(-c2ccc(OC)c(OC)c2)csc1NNC(=O)Nc1ccccc1 | 7.38µM* | -17.4 | 9.28µM* | -1.8% | 1.7% | -1.8
CC(C)(C)C(=O)NC(c1ccccc1)c1c(O)ccc2ccccc12 (stereo unspecified) | 4.65µM* | -9.7 | ? | -19.4% | 7.0% | -2.0
Cc1ccc(CN(C(=O)c2ccccc2C)C2CCS(=O)(=O)C2)o1 (stereo unspecified) | 1.6% | -7.7 | ? | -31.3% | 3.0% | -1.1
O=C(NCCC1=CCCCC1)C(=O)c1c[nH]c2ccccc12 | 44.2% | 49.0* | -12.5% | 2.1% | -9.3% | 26.1*
N#C[C@H]1CN[C@H](N)N[C@@H]1N | / | / | / | / | 1.1% | /
Cc1ccc2c(c1)N=C(c1ccc(F)cc1)CO2 | 44.3% | 111.0* | 30.4% | -12.7% | -30.5% | 40.8*
COc1cc(OC)cc(C(=O)N[C@H](C(=O)NCc2ccco2)C(C)C)c1 | 3.3% | -9.3 | 38.8% | 2.1% | / | 7.4
COC(=O)c1ccc(NC(=O)CN(Cc2ccc(Cl)cc2)S(C)(=O)=O)cc1 | / | -5.9 | -2.0% | 1.9% | -23.2% | 7.1
COc1cccc(NC(=O)c2cc3c(-c4ccc(Cl)cc4)nn(C)c3s2)c1 | / | / | / | 0.8% | / | /
CCCCNC(=O)Nc1cc(C(=O)OC)ccc1Cl | 14.4% | -16.0 | / | 4.8% | -0.9% | -3.2
COCCC(C(=O)Oc1c(C(C)(C)C)cc(C)cc1C(C)(C)C)c1ccccc1 (stereo unspecified) | 8.28µM* | / | 5.22µM* | -26.4% | / | /
COc1ccccc1C(=O)COC(=O)Cn1nc(C)c([N+](=O)[O-])c1C | ? | / | 25.6% | -2.0% | / | /
Cc1ccc(Nc2ccc(N3CCN(C(=O)c4ccc([N+](=O)[O-])cc4)CC3)nn2)cc1 | / | / | / | 4.0% | / | /
COc1ccc(/C=C/C(=O)Nc2ccc(S(=O)(=O)Nc3onc(C)c3C)cc2)cc1OC | ? | -10.8 | ? | -22.6% | -32.1% | -1.9
COc1ccc(-c2ccc(-c3nnc(-c4cc(OC)ccc4OC)o3)cc2)cc1 | 10.2% | -4.8 | -19.3% | 0.0% | -1.8% | -3.5
SMILES | Pf growth 48h | Shiga inhibitor | Pf growth 96h | Sm TGR block | NS1 inh | CHX counter
O=C(O)c1ccc2c(c1)C(=O)/C(=C\c1ccco1)C2=O | -12.8% | 6.2 | 11.7µM* | 7.08µM* | / | -1.8
CCn1c(SCC(=O)c2ccc(F)cc2)nnc1-c1ccoc1C | 20.6% | 39.6 | 23.0% | 39.8µM* | ? | 30.3*
OC[C@@H]1CCCN1Cc1cn(-c2ccccc2)nc1-c1ccc2c(c1)OCO2 | 13.1µM* | 19.1 | 356.8% | 17.2% | -10.0% | -0.1
O=C1CC(NNc2ccccc2)C(=O)N1c1ccccc1 (stereo unspecified) | -3.0% | 27.1 | 12.3% | -4.0% | 4.9% | 6.9
O=C(COc1cccnc1[N+](=O)[O-])NCc1ccco1 | 4.4% | -13.0 | 28.6% | 0.4% | 6.9% | 0.8
Cc1ccc(OCC(=O)N2CCCCCCC2)cc1C | 24.1% | 29.1* | 11.8% | 9.6% | 25.3% | 21.0*
CCS(=O)(=O)NC(C)C(c1cccs1)N1CCN(c2ccc(F)cc2)CC1 (stereo unspecified) | -1.3% | -3.6 | 7.4% | 5.0% | -8.1% | 4.7
O=C(Nc1ccccn1)Nc1ccccc1[N+](=O)[O-] | 67.1% | 46.5* | ? | 3.3% | -6.9% | 40.3*
COc1ccc(-n2cc(-c3ccccc3)[n+]3c2CCCCC3)cc1 | 1.04µM* | -6.7 | 0.928µM* | -1.0% | / | -1.7
Cc1cc(C(=O)Nc2c(F)cc(F)cc2Br)no1 | 21.6% | 25.9 | -1.6% | 6.7% | -50.1% | 13.6*
Cc1ccc(CNC(=O)CCC2CCCN(Cc3cccc4ncccc34)C2)o1 (stereo unspecified) | ? | 24.0 | -22.3% | -1.3% | -7.2% | 11.1*
CC(/C=C/c1ccco1)=N\NC(=O)CNc1ccc2ccccc2c1 | 30.3% | 16.1 | ? | -24.0% | / | 9.3
COc1ccc(/C=C2\COc3ccccc3C2=O)cc1OC | 15.3% | 65.3* | -65.4% | ? | -38.1% | 45.3*
Cc1cc(Oc2ccc(Cl)cc2)nc(-c2ccccn2)n1 | ? | -3.1 | ? | 9.1% | -69.3% | -1.5
O=C(COc1ccc(Br)cc1CNCCCN1CCOCC1)Nc1ccccc1 | 3.7µM* | 13.2 | 2.94µM* | -14.5% | 2.8% | -0.9
O=C1CCC(C(=O)N2CCSCC2)CN1CCc1ccccc1 (stereo unspecified) | 12.7% | 23.0 | 29.1% | -5.8% | 10.2% | 2.0
CCc1nnc(NC(=O)Cc2ccc(S(=O)(=O)N3CCCCC3)cc2)s1 | 11.7µM* | / | 11.7µM* | -16.7% | / | /
COc1cc(OC)cc(C(=O)NC(=S)Nc2cccnc2)c1 | 0.4% | 25.8 | 1.3% | ? | 2.1% | 17.0

Source: PubChem BioAssay
